Source: PubChem BioAssay (NCATS)
Inconclusive results are not listed. Calls of active or inactive are those of the source. Calls follow the shape of the dose curve; as a rule, active = well fitted curve in the direction sought with a large enough effect; inconclusive = small, poorly fitted or top-dose-only effect, or another doubt; inactive = no such curve, though single readings can be large; an effect the other way counts as inactive or inconclusive.

Tests used:
[1] = Quantitative High-Throughput drug screen in 47 multiple myeloma cell lines against the NCATS MIPE library collection: KHM11_PLB cell viability assay (AID 1918962); also: nearly all actives have a fitted effect of over 35% in size
Summary of the method: (§1)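 qHTS of the MIPE 4.0 collection: 500 myeloma cells/well, 48 h drug exposure at 37C in 5% CO2, then CellTiter-Glo for 5 min at room temperature before luminescence reading.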

[2] = Quantitative High-Throughput drug screen in 47 multiple myeloma cell lines against the NCATS MIPE library collection: JIM3_ECACC cell viability assay (AID 1918963; also: nearly all actives have a fitted effect of over 35% in size)
Summary of the method: as §1

[3] = Quantitative High-Throughput drug screen in 47 multiple myeloma cell lines against the NCATS MIPE library collection: JIM1_ECACC cell viability assay (AID 1918964)
Summary of the method: (§2)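 Primary qHTS used for cherry-picking: cells at 500/well, library compounds for 48 h (37C, 5% CO2), luminescent ATP assay.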

[4] = Quantitative High-Throughput drug screen in 47 multiple myeloma cell lines against the NCATS MIPE library collection: INA6_PLB cell viability assay (AID 1918965; also: nearly all actives have a fitted effect of over 55% in size)
Summary of the method: (§3)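 Luminescent ATP measurement with CellTiter-Glo gives viability, scaled between DMSO-only wells (100%) and media-only wells (0%). Cells, 500 per well, faced library compounds for 48 hours at 37C.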

[5] = Quantitative High-Throughput drug screen in 47 multiple myeloma cell lines against the NCATS MIPE library collection: JJN3_DSMZ cell viability assay (AID 1918966; also: nearly all actives have a fitted effect of over 50% in size)
Summary of the method: as §2

[6] = Quantitative High-Throughput drug screen in 47 multiple myeloma cell lines against the NCATS MIPE library collection: H1112_PLB cell viability assay (AID 1918967; also: nearly all actives have a fitted effect of over 30% in size)
Summary of the method: as §2

[7] = Quantitative High-Throughput drug screen in 47 multiple myeloma cell lines against the NCATS MIPE library collection: Karpas25_ECACC cell viability assay (AID 1918968; also: nearly all actives have a fitted effect of over 35% in size)
Summary of the method: as §2

[8] = Quantitative High-Throughput drug screen in 47 multiple myeloma cell lines against the NCATS MIPE library collection: KMS27_JCRB cell viability assay (AID 1918970); also: nearly all actives have a fitted effect of over 30% in size
Summary of the method: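 Each line is seeded at 500 cells per well and treated with library compounds for 48 hours under 37 °C, 5% CO2. CellTiter-Glo is then added for 5 min at room temperature before median relative luminescence is recorded.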

[9] = Quantitative High-Throughput drug screen in 47 multiple myeloma cell lines against the NCATS MIPE library collection: KMS12BM_JCRB cell viability assay (AID 1918971); also: nearly all actives have a fitted effect of over 35% in size
Summary of the method: (§4)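 Myeloma cells (500 per well) were exposed to MIPE 4.0 compounds by pin transfer and incubated 48 hours at 37C, 5% CO2. Viability was read as ATP by CellTiter-Glo luminescence, normalised to DMSO (100%) and media-only (0%) wells.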

[10] = Quantitative High-Throughput drug screen in 47 multiple myeloma cell lines against the NCATS MIPE library collection: KMS12PE_JCRB cell viability assay (AID 1918972); also: nearly all actives have a fitted effect of over 30% in size
Summary of the method: as §3

[11] = Quantitative High-Throughput drug screen in 47 multiple myeloma cell lines against the NCATS MIPE library collection: KMS20_JCRB cell viability assay (AID 1918973); also: nearly all actives have a fitted effect of over 45% in size
Summary of the method: as §2

[12] = Quantitative High-Throughput drug screen in 47 multiple myeloma cell lines against the NCATS MIPE library collection: KMS21BM_JCRB cell viability assay (AID 1918974); conditions: ATP luminescence, 48 h; viability: at 45.8 µM (top of the series) unless noted
Summary of the method: as §2

[13] = Quantitative High-Throughput drug screen in 47 multiple myeloma cell lines against the NCATS MIPE library collection: KMS26_JCRB cell viability assay (AID 1918975); also: nearly all actives have a fitted effect of over 45% in size
Summary of the method: as §4

[14] = Quantitative High-Throughput drug screen in 47 multiple myeloma cell lines against the NCATS MIPE library collection: MOLP8_DSMZ cell viability assay (AID 1918977); also: nearly all actives have a fitted effect of over 45% in size
Summary of the method: (§5)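 qHTS format: cells plated (500/well), pin-dosed with MIPE 4.0 compounds, kept 48 h at 37 °C. Readout was CellTiter-Glo luminescence, median RLU.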

[15] = Quantitative High-Throughput drug screen in 47 multiple myeloma cell lines against the NCATS MIPE library collection: NCIH929_DSMZ cell viability assay (AID 1918978); also: nearly all actives have a fitted effect of over 35% in size
Summary of the method: as §5

[16] = Quantitative High-Throughput drug screen in 47 multiple myeloma cell lines against the NCATS MIPE library collection: OCIMY1_PLB cell viability assay (AID 1918979); also: nearly all actives have a fitted effect of over 35% in size
Summary of the method: as §5

[17] = Quantitative High-Throughput drug screen in 47 multiple myeloma cell lines against the NCATS MIPE library collection: MM1S_ATCC cell viability assay (AID 1918980); also: nearly all actives have a fitted effect of over 45% in size
Summary of the method: as §5

[18] = Quantitative High-Throughput drug screen in 47 multiple myeloma cell lines against the NCATS MIPE library collection: MM1R_ATCC cell viability assay (AID 1918981); also: nearly all actives have a fitted effect of over 35% in size
Summary of the method: as §5

[19] = Quantitative High-Throughput drug screen in 47 multiple myeloma cell lines against the NCATS MIPE library collection: LP1_DSMZ cell viability assay (AID 1918982); also: nearly all actives have a fitted effect of over 35% in size
Summary of the method: as §5

[20] = Quantitative High-Throughput drug screen in 47 multiple myeloma cell lines against the NCATS MIPE library collection: MMM1_PLB cell viability assay (AID 1918976); also: nearly all actives have a fitted effect of over 35% in size
Summary of the method: as §5
Potency is read from the fitted curve at half-maximal effect.

SMILES | Potency [1] | Potency [2] | Potency [3] | Potency [4] | Potency [5] | Potency [6] | Potency [7] | Potency [8] | Potency [9] | Potency [10] | Potency [11] | Potency [12] | Potency [13] | Potency [14] | Potency [15] | Potency [16] | Potency [17] | Potency [18] | Potency [19] | Potency [20]
CC(C)[C@H](C(=O)Nc1ccc(C(=O)NO)cc1)c1ccccc1 | 1320 nM (active) | 1480 nM (active) | 332 nM (active) | 235 nM (active) | 662 nM (active) | 1050 nM (active) | 418 nM (active) | 2090 nM (active) | 526 nM (active) | 526 nM (active) | 833 nM (active) | 105 nM (active) | 3320 nM (active) | 526 nM (active) | 526 nM (active) | 1180 nM (active) | 662 nM (active) | 526 nM (active) | 743 nM (active) | 
COc1cc(OC2CCN(C)CC2)ccc1Nc1ncc2c(n1)n(C1CCCC1)c(=O)n2C | 6620 nM (active) | 11800 nM (active) | 11800 nM (active) | 3720 nM (active) |  | 14800 nM (active) | 6620 nM (active) | 20900 nM (active) | 9350 nM (active) | 7430 nM (active) | 7430 nM (active) |  | 13200 nM (active) |  | 6620 nM (active) |  | 11800 nM (active) |  |  | 
COc1ccc(C=Cc2cc(OC)c(OC)c(OC)c2)cc1O | inactive | inactive | inactive | inactive |  | inactive | inactive | inactive |  | inactive |  | inactive |  |  | inactive | inactive |  |  | inactive | inactive
COC(=O)c1ccc2c(C(=Nc3ccc(N(C)C(=O)CN4CCN(C)CC4)cc3)c3ccccc3)c(O)[nH]c2c1 | 26400 nM (active) | 6620 nM (active) | 46.9 nM (active) | 8330 nM (active) | 2350 nM (active) |  |  |  | 16600 nM (active) | 526 nM (active) | 2640 nM (active) | 52.6 nM (active) | 2640 nM (active) | 9350 nM (active) | 5900 nM (active) | 10500 nM (active) | 1180 nM (active) | 14800 nM (active) |  | 7430 nM (active)
CC(=O)SC[C@@H](C)C(=O)N1CCC[C@H]1C(=O)N[C@@H](Cc1ccccc1)C(=O)O | inactive | inactive | inactive | inactive |  |  | inactive |  | inactive | inactive |  |  |  | inactive | inactive | inactive |  | inactive | inactive | 1870 nM (active)
COc1cccc2nc(-c3cccs3)nc(NN3C(=O)C=C(C)C3=O)c12 | 52.6 nM (active) | 148 nM (active) | 105 nM (active) |  | 1180 nM (active) | 1180 nM (active) | 26.4 nM (active) | 235 nM (active) | 105 nM (active) | 118 nM (active) | 59 nM (active) | 235 nM (active) | 2960 nM (active) |  | 235 nM (active) | 187 nM (active) | 418 nM (active) |  | 187 nM (active) | 5900 nM (active)
O=c1[nH]c(=O)n(C2CCCO2)cc1F (stereo unspecified) | inactive | inactive | inactive |  | inactive | inactive | inactive | inactive | 19100 nM (active) | inactive |  | inactive | inactive |  | inactive | inactive |  |  | inactive | 
Cc1ccc(NC(=O)C2(c3ccc4c(c3)OC(F)(F)O4)CC2)nc1-c1cccc(C(=O)O)c1 | 66.2 nM (active) | 118 nM (active) | 41.8 nM (active) | 29.6 nM (active) | 148 nM (active) |  |  | 46.9 nM (active) | 29.6 nM (active) | 41.8 nM (active) | 83.3 nM (active) | 46.9 nM (active) | 59 nM (active) | 20.9 nM (active) | 235 nM (active) | 187 nM (active) | 52.6 nM (active) |  | 66.2 nM (active) | 52.6 nM (active)
Nc1ccccc1NC(=O)c1ccc(CNc2nccc(-c3cccnc3)n2)cc1 | 2640 nM (active) | 2640 nM (active) | 1320 nM (active) | 296 nM (active) |  | 2640 nM (active) | 833 nM (active) | 2640 nM (active) |  | 469 nM (active) | 743 nM (active) | 662 nM (active) | 1320 nM (active) | 1180 nM (active) | 1180 nM (active) | 3320 nM (active) | 935 nM (active) | 743 nM (active) | 2090 nM (active) | 
Cc1ccc(C(N)=O)cc1Nc1nccc(-c2cn(C(C)C)c3cnccc23)n1 | 3320 nM (active) | 5260 nM (active) | 2350 nM (active) | 2640 nM (active) | 4690 nM (active) |  | 3720 nM (active) | 3320 nM (active) |  | 5900 nM (active) | 4180 nM (active) | 935 nM (active) | 10500 nM (active) | 4690 nM (active) | 2960 nM (active) |  | 7430 nM (active) | 8330 nM (active) | 8330 nM (active) | 16600 nM (active)
